{
  "source": "PubChem BioAssay (Tox21)",
  "note": "Unmarked numbers belong to inactive results. Calls of active or inactive are those of the source. The call rests on the fitted dose curve; in most records, active means well fitted curve in the direction sought with a large enough effect in the repeat runs; inconclusive means weak or mixed curves; inactive means flat fitted curve, though single readings scatter. On the % scale 0 is the no-effect control and ±100 the full control effect.",
  "data": [
    {"assay": "qHTS assay to test for compound auto fluorescence at 460 nm (blue) in HepG2 cell free culture (AID 720685)", "settings": "Cell-free culture medium, blue autofluorescence 405/460 nm; series mostly up to 91.3 µM; fluorescence, % of fluorescent control: at the top concentration", "outline": "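Compound (23 nL) or DMSO pinned into cell-free MEM with 10% FBS; blue fluorescence read at 405/460 nm excitation/emission, expressed as auto-fluorescence equivalency to triamterene.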", "values": [
      {"smiles": "CC(C)CCCCCCOC(=O)C1CCCCC1C(=O)OCCCCCCC(C)C", "note": "(stereo not given)", "fluorescence, % of fluorescent control": "0.0214%"},
      {"smiles": "OCCCCCCCl", "fluorescence, % of fluorescent control": "0.0166% [at 95.7 µM]"},
      {"smiles": "CCCCCCCC/C=C\\CCCCCCCC(=O)OC[C@@H](O)[C@H]1OC[C@H](O)[C@H]1O", "outcome": "inactive"},
      {"smiles": "Cc1cccc(Nc2ccncc2S(=O)(=O)NC(=O)NC(C)C)c1", "fluorescence, % of fluorescent control": "-0.124% [at 18.6 µM]"},
      {"smiles": "CNC(=O)NC", "fluorescence, % of fluorescent control": "0.131% [at 95.7 µM]"},
      {"smiles": "O=C(/C=C/c1ccccc1)NCCO", "fluorescence, % of fluorescent control": "-0.111% [at 46 µM]"},
      {"smiles": "O=C(O)c1ccccc1C(=O)OCc1ccccc1", "fluorescence, % of fluorescent control": "0.104%"},
      {"smiles": "NC(Cc1c[nH]c2ccccc12)C(=O)O", "note": "(stereo not given)", "fluorescence, % of fluorescent control": "0.536% [at 46 µM]"},
      {"smiles": "N#CCCOCCOCCC#N", "fluorescence, % of fluorescent control": "0.168%"},
      {"smiles": "COC(OC)C(C)c1ccccc1", "note": "(stereo not given)", "fluorescence, % of fluorescent control": "-0.0204%"},
      {"smiles": "Cc1ccccc1N1CCN(CCc2nnc3n2CCCC3)CC1", "fluorescence, % of fluorescent control": "-0.087% [at 46 µM]"},
      {"smiles": "CCN1CN(CC)CN(CC)C1", "fluorescence, % of fluorescent control": "-0.0685%"},
      {"smiles": "O=P(O)(O)OCC(O)CO", "note": "(stereo not given)", "fluorescence, % of fluorescent control": "-0.0095% [at 46 µM]"},
      {"smiles": "Cc1cccc(NC(=S)N(C)C)c1", "fluorescence, % of fluorescent control": "-0.0365%"},
      {"smiles": "CCCCCCCC[Si](OCC)(OCC)OCC", "fluorescence, % of fluorescent control": "-0.038%"}
    ]}
  ]
}
